Data as given in PubChem BioAssay.
A number with no mark means an inactive call. The rule behind the calls is not given here.

Target: Pantothenate synthetase (Mycobacterium tuberculosis (strain ATCC 25618 / H37Rv)) (UniProt P9WIL5)
Assay: Recombinant Mtb pantothenate synthetase (PanC) inhibitors, coupled enzyme, confirmatory (AID 375);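 note: 0% = full reaction with vehicle and 100% = no enzyme background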
Settings: coupled enzyme assay; at 10 µM, active compounds read high

Chain of Pantothenate synthetase (Mycobacterium tuberculosis (strain ATCC 25618 / H37Rv)) (P9WIL5 whole entry, looked up): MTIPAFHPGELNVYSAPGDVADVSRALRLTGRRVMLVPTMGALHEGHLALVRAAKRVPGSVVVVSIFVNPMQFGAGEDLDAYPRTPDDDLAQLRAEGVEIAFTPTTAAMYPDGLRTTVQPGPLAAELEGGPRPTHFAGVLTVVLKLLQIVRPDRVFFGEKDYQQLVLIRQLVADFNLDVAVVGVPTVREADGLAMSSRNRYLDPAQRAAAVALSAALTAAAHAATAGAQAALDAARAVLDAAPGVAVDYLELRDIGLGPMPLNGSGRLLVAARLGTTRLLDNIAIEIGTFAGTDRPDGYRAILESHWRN

Structure (SMILES) | inhibition [%]
COc1ccc(C)cc1-n1nnnc1SCC(=O)NC(=O)NCc1ccco1 | 11
O=C(CCC(=O)OCCCC(F)(F)C(F)(F)F)NC1CCCCC1 | 0
CCCNC(=O)c1c(N)n(-c2cc(OC)cc(OC)c2)c2nc3ccccc3nc12 | 8
O=C(Nc1nnc(C2CCCCC2)s1)c1cccs1 | 8
CCC(C)NC(=O)c1ccccc1NC(=O)C(C)N(c1ccccc1)S(C)(=O)=O (stereo not given) | 0
CC(=O)N1CCN(Cc2ccc(Br)s2)CC1 | 0
COc1ccc(-c2nc(C#N)c(NCCCN(C)C)o2)cc1OC | 0
Cc1ccc(-c2noc(CCC(=O)NC3CCCc4ccccc43)n2)cc1 (stereo not given) | 2
Cc1ccc2nsnc2c1S(=O)(=O)N1CCN(Cc2ccc3c(c2)OCO3)CC1 | 5
COC(=O)C(C)NC(=O)C12CC3CC(CC(C3)C1)C2 (stereo not given) | 0
CN(C(=O)C1CCOC1)c1nnc(-c2cccnc2)s1 (stereo not given) | 0
COc1ccc(Cl)c(NCCC(=O)O)c1 | 0
CCCC(=O)N1CCN(c2ccc(NC(=O)c3ccc(Br)o3)cc2)CC1 | 3
O=c1[nH]c2ccc(Br)cc2c(-c2ccccc2)c1N1CCOCC1 | 1
CCN1CCN(CCCNC(=O)c2cc3sccc3n2CC)CC1 | 0
Cc1cc(NS(=O)(=O)c2ccc(NC(=O)COc3ccccc3C(C)C)cc2)no1 | 0
N#CCSc1nc(-c2ccccc2)cs1 | 0
CCOC(=O)C1CCN(c2c(N(C)Cc3ccco3)c(=O)c2=O)CC1 | 0
NC(=O)c1cc(-c2ccccc2)nc(N2CCOCC2)n1 | 0
CC(C)Cc1n[nH]c(=O)[nH]1 | 2

Structure (SMILES) | inhibition [%]
N#CC1=C(N)OC(c2ccccc2)=C(C#N)C1c1ccc2c(c1)OCO2 (stereo not given) | 0
O=C1CSC(c2cccc(F)c2)N1c1ccccc1F (stereo not given) | 2
COC(=O)Cn1c(CN2CCOCC2)nc2c1c(=O)n(C)c(=O)n2C | 0
c1ccc(Cn2nnnc2CN2CCCC2)cc1 | 0
O=C(Nc1cccnc1)Nc1ccccn1 | 0
CCC1CCCCN1CCCNC(=O)CC1Oc2ccc(C)cc2NC1=O (stereo not given) | 0
COC(=O)CCC(NC(=O)c1cc(-c2ccc3c(c2)OCCO3)oc1C)C(=O)OC (stereo not given) | 0
COc1ccccc1OCc1ccc(C(=O)OCC2CCCO2)o1 (stereo not given) | 0
O=C(CCN1C(=O)COc2ccccc21)NCCN1CCN(c2cccc(Cl)c2)CC1 | 0
CCOCCCNC(=O)c1cc2sc(Cl)cc2n1CC | 0
CCOCCCNC(=O)CCNS(=O)(=O)c1ccc(C)cc1 | 2
Cc1nnc2n(-c3ccccc3)c(=O)c3c4c(sc3n12)CCCC4 | 2
CCN(CC)S(=O)(=O)c1ccc2oc(SCc3ccc(F)cc3)nc2c1 | 5
COCCn1c(SCC(=O)Nc2ccc3c(c2)OCCO3)nc2c(c1=O)SC(C)C2 (stereo not given) | 3
COc1cccc(CNC(=O)CCS(=O)(=O)c2cccc3nsnc23)c1 | 6
COc1ccc(CC(=O)Nc2cc(Cl)ccc2O)cc1 | 5
CCS(=O)(=O)N1CCC(C(=O)N2CCOCC2)CC1 | 2
O=C(NCC(c1cccnc1)N1CCN(c2ccccc2)CC1)c1ccc2c(c1)OCO2 (stereo not given) | 0
Cc1ccc(N2CC(C(=O)N3CCN(C(=O)c4ccco4)CC3)CC2=O)cc1 (stereo not given) | 0
CCOc1ccc(C(=O)N(Cc2ccc(N(C)C)cc2)C2CCS(=O)(=O)C2)cc1 (stereo not given) | 0
